Assay outcomes as filed in PubChem BioAssay.
Hits are enriched below; roughly 3.5% of the tested compounds scored in any of these assays.
MITF primary – blocks human microphthalmia-associated transcription factor; AlphaScreen MITF homodimerization, bead proximity signal; O75030; inhibition, % at 2.6 µM; AID 1259374; hit rate 0.91% among 650,000; in the data active means inhibition above about 50%;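 further: 0% = vehicle wells with protein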
GPR151 ag – human GPR151 activation. Q8TDV0. PathHunter beta-arrestin GPR151 cells, luminescence. activation, % at 11.2 µM. hit rate 1% among 650,000. AID 1508602; in the data active means activation above about 4.9%;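 further: 0% = median of compound wells and 100% = cells with positive control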
Target sequence (Q8TDV0 whole entry, looked up): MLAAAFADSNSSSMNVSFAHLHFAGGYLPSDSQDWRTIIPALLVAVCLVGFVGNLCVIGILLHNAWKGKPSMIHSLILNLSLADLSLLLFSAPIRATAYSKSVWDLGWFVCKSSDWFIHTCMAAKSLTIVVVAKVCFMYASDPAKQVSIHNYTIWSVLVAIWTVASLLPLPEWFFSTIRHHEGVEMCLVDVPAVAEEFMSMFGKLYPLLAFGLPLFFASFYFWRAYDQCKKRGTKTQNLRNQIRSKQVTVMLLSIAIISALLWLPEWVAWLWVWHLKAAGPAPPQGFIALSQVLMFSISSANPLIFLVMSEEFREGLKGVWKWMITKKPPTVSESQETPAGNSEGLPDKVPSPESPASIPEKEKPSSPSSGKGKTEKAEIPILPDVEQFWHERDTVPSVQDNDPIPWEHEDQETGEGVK
FBW7 activator – activators of human E3 ligase FBW7 | Q969H0 | AlphaScreen FBW7–phospho-cyclin E peptide binding, activator screen | normalized activity (activation), % at 26.1 µM | hit rate 0.13% among 650,000; in the data active means normalized activity above about 1.9%;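 further: purified mutant Fbw7 with reduced substrate affinity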
TEAD-YAP inh – TEAD-YAP interaction inhibition; AID 1259422; HEK-TIYL cells, TEAD-Gal4/YAP UAS-luciferase luminescence; hit rate 1.4% among 640,000; inhibition, % at 9.12 µM; in the data active means inhibition above about 32%;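 further: 0% = median of test compound wells and 100% = reference inhibitor wells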
GPR151 conf act – confirmation of human GPR151 activators; 6,700 tested, under 10 active; activation, % at 11.2 µM; shares compounds with GPR151 ag; GPR151 PathHunter beta-arrestin cells, luminescence, 90 min; % of EA-reagent control over plate median;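 active means mean percent activation across replicates above the confirmation screen cutoff of 4.91%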
GPR119 counter – GPR119 activation, counter-screen for GPR151 activators; GPR119 PathHunter beta-arrestin cells, luminescence, 90 min; 0 = compound-well median, 100 = enzyme-acceptor control; hit rate 0.3% among 6,700; activation, % at 11.2 µM; shares compounds with GPR151 ag; AID 1508611;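 active means mean percent activation in the counterscreen above 29.09%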;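 further: counterscreen on off-target GPR119 to flag nonselective hits from the GPR151 activator screen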
* marks the source's active call; other numbers are inactive results; x = no result given; ! = not confirmed by another sample.

SMILES	MITF primary	GPR151 ag	FBW7 activator	TEAD-YAP inh	GPR151 conf act	GPR119 counter
CC(=O)N1c2ccc(S(=O)(=O)N3CCCC3C(=O)Nc3nc(C)cs3)cc2CC1C (configuration not stated)	5	5.0*	0	10	0	2
C=CCN1CC(c2nc3ccccc3n2Cc2cccc(C)c2)CC1=O (configuration not stated)	10	0	0	-4	x	x
Cc1cc2ncn(CCC(=O)NC(C)(C)C)c2cc1C	6	5.3*	0	17	0	8
O=C(NCc1ccco1)/C(=C\c1ccc(Br)cc1)NC(=O)c1ccccc1	0	7.0*	0	1	1	-2
O=c1[nH]c(-c2cccc(OCc3ccccc3F)c2)nc2sc3c(c12)CCCC3	14	0	0	12	x	x
CC1CCN(S(=O)(=O)c2ccc(C(=O)Nc3nc(-c4ccncc4)cs3)cc2)CC1	-9	4.9*	0	-10	0	10
COCCCNc1c2c(nc3nnnn13)CCCC2	5	6.1*	0	5	0	-2
Cc1sc2c(c1C)C(=O)NC(c1cn(Cc3ccccc3)c3ccccc13)N2 (configuration not stated)	-8	6.1*	0	-2	1	-1
O=C(NC1CC1)c1cnc(Nc2ccc3ncccc3c2)s1	2	6.3*	0	-37	-1	-12
CCOCCCNc1ncnc2sccc12	21	0	0	8	x	x
Cc1ccc2c(c1)NCC(C(=O)O)O2 (configuration not stated)	16	-1	0	-3	x	x
COc1cc([N+](=O)[O-])ccc1-c1ccc(C(=O)Nc2ccc(Br)cn2)o1	4	7.1*	0	-3	1	17
CC1(C)C(c2cccs2)=[N+]([O-])C2(CCCCCC2=O)N1O (configuration not stated)	8	1	0	4	x	x
CCCCOc1ccc(CSCCN=C(N)N)cc1	7	0	0	17	x	x
O=C(NCCc1ccccc1Cl)c1ccc(S(=O)(=O)c2ccccc2Cl)c([N+](=O)[O-])c1	11	1	0	19	x	x
CCOc1cccc(OCCOCCNCCCOC)c1	23	-2	0	-15	x	x
COc1ccc(C(=O)NN2C(=O)c3ccccc3C2=O)cc1I	7	5.1*	0	9	0	8
O=S(=O)(Nc1ccc2cn[nH]c2c1)c1ccc2ccccc2c1	1	1	0	4	x	x
COC(=O)c1cc(OC)c(OC)cc1NC(=O)c1ccccc1C	14	9.7*	0	3	1	-6
CSCC[C@H](NC(C)=O)C(=O)N1CCC(CCC(=O)Nc2cccc(C)c2)CC1	4	0	0	-15	x	x
Cc1ccccc1NC(=O)C(=O)NCC(c1ccc2c(c1)OCO2)N1CCN(C)CC1 (configuration not stated)	1	5.7*	0	-10	0	-5
CCNc1nc(Nc2ccc3c(c2)OCO3)c2[nH]cnc2n1	-2	-1	0	1	x	x
O=C(Nc1ccccc1)C1CCCN1C(=O)NC1CCCCC1 (configuration not stated)	-8	0	0	0	x	x
CC(=O)N1CCSc2cc(S(=O)(=O)Nc3ccc(Cl)cc3)ccc21	1	5.0*	0	4	0	2
Cc1ccc(S(=O)(=O)N(CC(N)=O)c2cccc([N+](=O)[O-])c2)cc1	-1	8.4*	0	-7	1	-1
CC(=O)Nc1ccc(Nc2nc(Nc3cnccn3)nc3nc[nH]c23)cc1	-9	1	0	5	x	x
Cc1ccc(NC(=O)C2CCN(S(=O)(=O)c3ccc(Cl)s3)CC2)cc1	-17	5.9*	0	2	-1	-15
CC(=O)Oc1cccc(/C=C(\C#N)C(=O)Nc2ccc([N+](=O)[O-])cc2C)c1	13	6.3*	0	12	-1	-9
Cc1ccccc1-n1c(=S)sc2c(=O)n(-c3ccccc3F)c(SCC(=O)NCc3ccccc3)nc21	28	-1	1	-16	x	x
COc1ccc(CCNc2ccnc(-c3ccc(C(=O)NC4CC4)cc3)n2)cc1	10	5.5*	0	33*	0	-5
